{"source": "PubChem BioAssay AID504697", "about": "(The Scripps Research Institute Molecular Screening Center, 2011)", "note": "Values without a mark were called inactive. Activity calls are given as the source filed them.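 How the source made its calls: active means EC50 at or below 10 µM; inactive means EC50 above 10 µM.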", "data": [{"assay": "compound autofluorescence in calcium buffer – biochemical, fluorescence, no RTF in test wells, artefact control for cardiac thin filament activator project, dose response (AID 504697);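 further: emission near 535 nm under roughly 485 nm excitation as for IANBD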", "settings": "compound-only fluorescence in RTF assay buffer with Ca2+ (no RTF in test wells), artifact counterscreen", "values": [{"smiles": "CCSC1=N/C(=C\\C=C2/Oc3ccccc3N2CC)C(=O)S1", "EC50": "11.9 µM"}, {"smiles": "N#CC1=C(N)Oc2ccc3ccc(O)cc3c2C1c1ccsc1", "note": "(stereo unspecified)", "EC50": "65.8 µM"}, {"smiles": "Cc1sc(NC(=O)CSc2nnc(C(C)C)n2C)c(C#N)c1C", "EC50": "> 71.5 µM"}, {"smiles": "COc1ccccc1NS(=O)(=O)c1cc([N+](=O)[O-])ccc1N/N=C/c1c(C)[nH]c2ccccc12", "EC50": "9.25 µM (active)"}, {"smiles": "S=C(Nc1ccc(N2CCOCC2)cc1)Nc1ccc2nc(-c3ccco3)c(-c3ccco3)nc2c1", "EC50": "11.4 µM"}, {"smiles": "CCOC(=O)c1sc(-c2ccc(F)cc2)cc1NC(=O)Nc1ccccc1OC", "EC50": "> 71.4 µM"}, {"smiles": "CC(=O)N(C)c1ccc(C(O)(C(F)(F)F)C(F)(F)F)cc1", "EC50": "> 71.5 µM"}, {"smiles": "COc1ccc(-c2nn(-c3ccccc3)cc2/C=N/NC(N)=S)cc1OC", "EC50": "> 71.5 µM"}, {"smiles": "O=C(Nc1ccccc1-c1ccccc1)c1ccc(Cl)c([N+](=O)[O-])c1", "EC50": "> 71.5 µM"}, {"smiles": "Cc1cccc(/C=N/NC(=O)C(C)Nc2cccc3ccccc23)n1", "note": "(stereo unspecified)", "EC50": "26.9 µM"}, {"smiles": "Fc1ccc(CNC(=S)NCc2ccc(F)cc2)cc1", "EC50": "> 71.5 µM"}, {"smiles": "O=C(N/N=C/c1sc2ccccc2c1O)c1ccccc1", "EC50": "17.9 µM"}, {"smiles": "O=C(C1=C(O)C(=O)N(CCN2CCOCC2)C1c1ccc([N+](=O)[O-])cc1)c1cccs1", "note": "(stereo unspecified)", "EC50": "> 71.4 µM"}, {"smiles": "CN1C(=O)/C(=C/C=C2\\SCCN2C)OC1=S", "EC50": "15.9 µM"}, {"smiles": "CNC(=S)N1N=C(c2ccc(Br)cc2)CC1c1ccc(N(C)C)cc1", "note": "(stereo unspecified)", "EC50": "51.4 µM"}, {"smiles": "O=[N+]([O-])c1ccc(/C=C/C2=NN(c3ccccc3)C(c3ccco3)C2)cc1", "note": "(stereo unspecified)", "EC50": "1.04 µM (active)"}, {"smiles": "Fc1ccc(-c2nnc(-c3ccc(Cl)cc3Cl)o2)cc1", "EC50": "> 71.5 µM"}, {"smiles": "Cc1ccc(/C=C2\\Oc3c(ccc(O)c3CN3CCN(CCO)CC3)C2=O)cc1", "EC50": "34.2 µM"}, {"smiles": "O=C(NC1CCCCC1)c1cc2nc3c(c(C(F)(F)F)n2n1)CCCC3", "EC50": "> 71.5 µM"}, {"smiles": "c1ccc2[nH]c3cc4ncnc4cc3nc2c1", "EC50": "17.9 µM"}, {"smiles": "O=C(Nc1ccc(C(=O)N2CCOCC2)cc1)Nc1cccc(Cl)c1", "EC50": "> 71.5 µM"}, {"smiles": "O=C(O)c1ccc(NC(=S)NC(=O)c2ccc(-c3ccccc3)cc2)cc1", "EC50": "> 71.5 µM"}, {"smiles": "CCn1cc(C(=O)NCCC(=O)NCCO)c(=O)c2cc3c(cc21)OCO3", "EC50": "> 71.4 µM"}, {"smiles": "O=C(CSc1nnc(COc2ccccc2)o1)N1CCN(c2ccccc2)CC1", "EC50": "> 71.5 µM"}, {"smiles": "CCOC(=O)/C(=C/C=C1\\Sc2cc(OCC)c(OCC)cc2N1CC)C(C)=O", "EC50": "0.48 µM (active)"}, {"smiles": "CN(Cc1ccccc1)C(=O)c1[nH]cnc1C(=O)NCc1ccccc1", "EC50": "> 71.6 µM"}, {"smiles": "CC1(C)CC(=O)C(C=Nc2cc(C(=O)c3ccccc3)ccc2N)=C(O)C1", "EC50": "> 71.5 µM"}, {"smiles": "C=COc1ccc(N2C(=O)c3ccccc3OC2C)cc1", "note": "(stereo unspecified)", "EC50": "> 71.4 µM"}, {"smiles": "CN1CCC2(CC1)C1CN(C)CC=C1C(C#N)=C(N)C2(C#N)C#N", "note": "(stereo unspecified)", "EC50": "23.5 µM"}, {"smiles": "CCOC(=O)c1cc2n(c1N)-c1ccccc1C2=O", "EC50": "62.6 µM"}, {"smiles": "N#C/C(=C\\c1ccc(N2CCOCC2)o1)c1nc2ccccc2[nH]1", "EC50": "1.37 µM (active)"}, {"smiles": "COc1ccc(/C=C2\\SC(=S)N(CCCC(=O)Nc3ccccc3C(=O)O)C2=O)cc1OC", "EC50": "53.3 µM"}, {"smiles": "Cc1cccc(/C=N/n2c(-c3ccncc3)n[nH]c2=S)c1", "EC50": "> 71.5 µM"}, {"smiles": "COc1cc(N2CCCC2)c(OC)cc1/C=C1/NC(=S)NC1=O", "EC50": "4.35 µM (active)"}, {"smiles": "NC(=O)NC(=O)COC(=O)c1cccc(NS(=O)(=O)/C=C/c2ccccc2)c1", "EC50": "> 71.5 µM"}, {"smiles": "COc1ncnc2c1N=C1CC(C)(C)CC(N)=C1S2", "EC50": "23.5 µM"}]}]}
